From PubChem BioAssay (EPA / NIEHS)
Values joined by “and” are separate entries in the source; they are usually repeats but may differ in a detail not shown here. Equal entries are not always repeated. Inconclusive results are not listed. Active and inactive are the calls of the source. How the source made its calls, unless noted: active means hit-call score of the fitted dose curve at least 0.9, where 1 is the maximum; inconclusive means response in the unintended direction; inactive means score below 0.9.

Tests used:
[1] = ATG_TAL_CIS: Attagene CIS-FACTORIAL HepG2 Assay for human TAL Basal Promoter (AID 2282966; active means hit-call score of the fitted dose curve at least 0.9, where 1 is the maximum; inactive means score below 0.9;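 further: background control endpoint measuring basal TAL promoter reporter mRNA not a specific factor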); conditions: HepG2 Attagene cis-factorial TAL promoter reporter; actives raise or lower the signal
How it was run: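 HepG2, transient MRTU transfection, 24 h compound exposure; RNA → oligo(dT) RT → PCR → 6-FAM primer extension → HpaI digest → CE fluorescence. Bidirectional curve fit vs DMSO. Background-control readout.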

[2] = ATG_TGFb_CIS: Attagene CIS-FACTORIAL HepG2 Assay for human Transforming Growth Factor (TGF) (AID 2282967; active means hit-call score of the fitted dose curve at least 0.9, where 1 is the maximum; inactive means score below 0.9); conditions: HepG2 Attagene CIS TGFb reporter, mRNA transcription; actives raise or lower the signal
How it was run: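 Endogenous TGFB1-linked transcription factor activity read as reporter mRNA via RT-PCR and capillary electrophoresis, 24 h after dosing transiently transfected HepG2 cells. Gain or loss of signal fitted relative to DMSO.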

[3] = ATG_VDRE_CIS: Attagene CIS-FACTORIAL HepG2 Assay for human Vitamin D Receptor Element (VDRE) (AID 2282968; active means hit-call score of the fitted dose curve at least 0.9, where 1 is the maximum; inactive means score below 0.9); conditions: HepG2 VDRE cis-reporter transcription, actives raise or lower the signal
How it was run: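 Measures endogenous factor activity through cis-element-driven reporter transcripts in transiently transfected HepG2. Cells are treated 24 h; reporter mRNA is quantified by RT-PCR and capillary electrophoresis; fitting is bidirectional.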

[4] = target: X-box-binding protein 1 (Homo sapiens) (UniProt P17861); assay: ATG_Xbp1_CIS: Attagene CIS-FACTORIAL HepG2 Assay for human X-box Binding Protein 1 (XBP1) (AID 2282972; active means hit-call score of the fitted dose curve at least 0.9, where 1 is the maximum; inactive means score below 0.9); conditions: HepG2 XBP1 cis-element reporter, Attagene multiplex; actives raise or lower the signal
X-box-binding protein 1 (Homo sapiens), sequence (P17861 whole entry, looked up): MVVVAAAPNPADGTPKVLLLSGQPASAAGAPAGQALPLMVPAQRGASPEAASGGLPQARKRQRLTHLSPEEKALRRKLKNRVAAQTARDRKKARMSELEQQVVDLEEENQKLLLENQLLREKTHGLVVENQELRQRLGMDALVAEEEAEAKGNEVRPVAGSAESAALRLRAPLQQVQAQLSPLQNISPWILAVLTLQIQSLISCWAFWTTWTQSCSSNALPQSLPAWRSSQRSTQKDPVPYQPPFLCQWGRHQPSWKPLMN
How it was run: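 Changes in reporter transcript abundance, read by RT-PCR and capillary electrophoresis, reflect endogenous transcription factor activity. Transfected HepG2 cells received compound for 24 hours; DMSO defined baseline for bidirectional analysis.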

[5] = ATG_M_19_TRANS: Attagene TRANS-FACTORIAL HepG2 Assay for M19 Transcription Factor (Internal Marker) (AID 2282974); conditions: HepG2 Attagene TRANS-FACTORIAL M19 internal marker reporter
How it was run: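 Using RT-PCR and capillary electrophoresis, reporter mRNA from transiently transfected human HepG2 cells was quantified following 24 h exposure; activity was fitted in the positive direction against DMSO.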

[6] = ATG_GAL4_TRANS: Attagene TRANS-FACTORIAL HepG2 Assay for GAL4 (Internal Marker) (AID 2282976); conditions: HepG2 Attagene TRANS GAL4 internal marker reporter
How it was run: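 RT-PCR/capillary electrophoresis readout of reporter mRNA. HepG2, transient MRTU transfection (GAL4-UAS reporters), 24 h compound exposure. Background-control endpoint, positive direction vs DMSO baseline.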

[7] = target: Estrogen-related receptor gamma (Homo sapiens) (UniProt P62508); assay: ATG_ERRg_TRANS: Attagene TRANS-FACTORIAL HepG2 Assay for human Estrogen-Related Receptor gamma (ERRg) (AID 2282977); conditions: HepG2 Attagene TRANS reporter, ERRg transactivation;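 further: hits increase reporter signal over DMSO so potencies reflect activators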
Estrogen-related receptor gamma (Homo sapiens), sequence (P62508 whole entry, looked up, the tested form may be a part): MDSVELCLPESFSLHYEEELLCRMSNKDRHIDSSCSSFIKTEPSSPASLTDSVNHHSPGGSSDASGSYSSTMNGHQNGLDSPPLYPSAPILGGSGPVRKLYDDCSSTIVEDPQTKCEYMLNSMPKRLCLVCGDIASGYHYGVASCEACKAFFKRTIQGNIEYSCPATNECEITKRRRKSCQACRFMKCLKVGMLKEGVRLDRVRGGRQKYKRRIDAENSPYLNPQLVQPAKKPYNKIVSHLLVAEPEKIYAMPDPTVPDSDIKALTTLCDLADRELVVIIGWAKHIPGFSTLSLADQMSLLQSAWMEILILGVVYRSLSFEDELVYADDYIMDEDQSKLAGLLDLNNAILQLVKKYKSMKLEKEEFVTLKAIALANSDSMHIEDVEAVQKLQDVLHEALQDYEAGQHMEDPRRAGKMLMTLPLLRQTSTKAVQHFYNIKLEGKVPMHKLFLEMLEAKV
How it was run: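 Readout: fluorescent reporter-mRNA fragments resolved by capillary electrophoresis after RT-PCR and HpaI cut. Cells: transiently transfected HepG2 carrying GAL4-UAS reporters driven by exogenous NR-Gal4 chimeras, dosed 24 h. Activity fitted upward relative to DMSO baseline.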

[8] = target: Glucocorticoid receptor (Homo sapiens) (UniProt P04150); assay: ATG_GR_TRANS: Attagene TRANS-FACTORIAL HepG2 Assay for human Glucocorticoid Receptor (GR) (AID 2282978); conditions: HepG2 Attagene TRANS GR reporter, mRNA transcription;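 further: activators score as hits since higher reporter transcript over DMSO is fitted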
Glucocorticoid receptor (Homo sapiens), sequence (P04150 whole entry, looked up, the tested form may be a part): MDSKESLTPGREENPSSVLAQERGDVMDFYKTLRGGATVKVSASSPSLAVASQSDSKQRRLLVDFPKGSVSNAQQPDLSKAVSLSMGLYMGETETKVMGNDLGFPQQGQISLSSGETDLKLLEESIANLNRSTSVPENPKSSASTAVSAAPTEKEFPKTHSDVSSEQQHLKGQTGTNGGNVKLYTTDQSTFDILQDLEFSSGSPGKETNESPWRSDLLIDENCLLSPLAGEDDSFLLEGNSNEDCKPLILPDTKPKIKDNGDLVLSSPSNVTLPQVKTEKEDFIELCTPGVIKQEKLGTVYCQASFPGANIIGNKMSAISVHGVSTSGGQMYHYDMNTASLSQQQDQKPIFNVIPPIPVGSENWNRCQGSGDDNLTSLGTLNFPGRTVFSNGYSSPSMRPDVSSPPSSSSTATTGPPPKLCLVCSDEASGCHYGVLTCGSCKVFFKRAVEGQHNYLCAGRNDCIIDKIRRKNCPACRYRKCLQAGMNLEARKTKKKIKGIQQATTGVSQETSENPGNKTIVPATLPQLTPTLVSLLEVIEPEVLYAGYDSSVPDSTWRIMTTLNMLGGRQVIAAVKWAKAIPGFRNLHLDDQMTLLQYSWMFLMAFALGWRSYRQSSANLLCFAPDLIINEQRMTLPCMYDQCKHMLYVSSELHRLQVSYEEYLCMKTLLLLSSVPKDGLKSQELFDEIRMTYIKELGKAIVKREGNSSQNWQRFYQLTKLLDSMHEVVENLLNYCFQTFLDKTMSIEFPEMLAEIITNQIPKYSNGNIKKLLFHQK
How it was run: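 Exogenous NR-GAL4 fusion activity was assessed through induced GAL4-UAS reporter transcripts in transfected human HepG2 cells, quantified after 24 h by RT-PCR and fluorescent capillary electrophoresis with DMSO as baseline.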

[9] = target: Oxysterols receptor LXR-alpha (Homo sapiens) (UniProt Q13133); assay: ATG_LXRa_TRANS: Attagene TRANS-FACTORIAL HepG2 Assay for human Liver X Receptor alpha (LXRa) (AID 2282980); conditions: HepG2 Attagene TRANS reporter, LXRa transactivation
Oxysterols receptor LXR-alpha (Homo sapiens), sequence (Q13133 whole entry, looked up, the tested form may be a part): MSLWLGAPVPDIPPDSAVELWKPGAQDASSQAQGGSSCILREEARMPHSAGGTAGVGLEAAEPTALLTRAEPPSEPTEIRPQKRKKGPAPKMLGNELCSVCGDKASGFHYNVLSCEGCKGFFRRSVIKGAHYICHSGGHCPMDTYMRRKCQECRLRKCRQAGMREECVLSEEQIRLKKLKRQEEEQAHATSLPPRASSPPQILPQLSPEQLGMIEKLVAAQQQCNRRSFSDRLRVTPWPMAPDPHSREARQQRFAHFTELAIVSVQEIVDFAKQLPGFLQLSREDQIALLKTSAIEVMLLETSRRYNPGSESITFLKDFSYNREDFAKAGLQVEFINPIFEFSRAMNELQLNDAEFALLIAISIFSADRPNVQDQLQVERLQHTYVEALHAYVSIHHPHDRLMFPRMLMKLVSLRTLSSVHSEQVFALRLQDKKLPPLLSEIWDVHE
How it was run: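 Read-out: reporter transcript levels by RT-PCR plus capillary electrophoresis, fluorescence intensity. Transiently transfected HepG2, exogenous NR-GAL4 chimera, GAL4-UAS reporters; 24 h compound exposure. Activity = increase over DMSO negative control.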

[10] = target: Oxysterols receptor LXR-beta (Homo sapiens) (UniProt P55055); assay: ATG_LXRb_TRANS: Attagene TRANS-FACTORIAL HepG2 Assay for human Liver X Receptor beta (LXRb) (AID 2282981); conditions: HepG2 Attagene TRANS GAL4-LXRb reporter, mRNA
Oxysterols receptor LXR-beta (Homo sapiens), sequence (P55055 whole entry, looked up, the tested form may be a part): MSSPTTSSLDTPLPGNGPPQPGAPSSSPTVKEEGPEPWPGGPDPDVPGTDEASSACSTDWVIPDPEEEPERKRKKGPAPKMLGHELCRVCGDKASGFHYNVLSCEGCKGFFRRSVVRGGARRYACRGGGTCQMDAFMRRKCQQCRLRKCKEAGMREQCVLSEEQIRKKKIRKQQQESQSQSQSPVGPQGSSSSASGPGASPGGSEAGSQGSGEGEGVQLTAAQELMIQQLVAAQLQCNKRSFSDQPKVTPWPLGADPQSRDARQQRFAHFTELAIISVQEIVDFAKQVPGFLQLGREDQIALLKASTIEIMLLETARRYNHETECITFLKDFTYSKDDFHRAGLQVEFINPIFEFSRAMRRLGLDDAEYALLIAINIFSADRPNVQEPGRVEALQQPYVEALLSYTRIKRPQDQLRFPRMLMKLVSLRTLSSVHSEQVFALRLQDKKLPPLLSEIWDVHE
How it was run: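 After 24 h of chemical treatment, transfected HepG2 cells yield total RNA; reporter cDNA is PCR-amplified, FAM-labelled, HpaI-cut and run on capillary electrophoresis. Signal reflects chimeric LXRb-Gal4 activity on GAL4-UAS reporters.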

[11] = target: Hepatocyte nuclear factor 4-alpha (Homo sapiens) (UniProt P41235); assay: ATG_HNF4a_TRANS: Attagene TRANS-FACTORIAL HepG2 Assay for human Hepatocyte Nuclear Factor 4 alpha (HNF4a) (AID 2282982); conditions: HepG2 HNF4a transactivation reporter, mRNA readout
Hepatocyte nuclear factor 4-alpha (Homo sapiens), sequence (P41235 whole entry, looked up): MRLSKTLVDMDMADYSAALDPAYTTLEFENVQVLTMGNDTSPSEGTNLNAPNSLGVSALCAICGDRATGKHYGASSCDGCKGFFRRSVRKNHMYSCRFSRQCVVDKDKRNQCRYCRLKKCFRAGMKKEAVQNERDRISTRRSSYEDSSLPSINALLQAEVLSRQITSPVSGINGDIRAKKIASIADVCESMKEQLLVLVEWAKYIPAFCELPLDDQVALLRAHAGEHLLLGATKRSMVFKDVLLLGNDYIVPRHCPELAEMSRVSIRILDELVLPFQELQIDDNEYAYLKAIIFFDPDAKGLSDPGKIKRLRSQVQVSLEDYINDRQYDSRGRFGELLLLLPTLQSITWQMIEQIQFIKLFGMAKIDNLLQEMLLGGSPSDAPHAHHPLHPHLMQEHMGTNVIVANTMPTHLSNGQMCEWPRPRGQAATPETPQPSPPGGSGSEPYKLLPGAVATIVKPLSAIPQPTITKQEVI
How it was run: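 Multiplexed reporter assay: transfected HepG2, 24 h exposure, total RNA → oligo(dT) RT → PCR → 6-FAM extension → HpaI digest → CE fluorescence. DMSO = negative control.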

[12] = ATG_M_06_TRANS: Attagene TRANS-FACTORIAL HepG2 Assay for M06 Transcription Factor (Internal Marker) (AID 2282983); conditions: HepG2 Attagene TRANS M06 internal marker reporter
How it was run: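 Read-out: fluorescent reporter cDNA fragments resolved by capillary electrophoresis after RT-PCR and HpaI cut. Source cells were HepG2 carrying transfected multi-reporter GAL4 constructs, dosed 24 h. Increase over DMSO control analysed.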

[13] = target: Nuclear receptor subfamily 4 group A member 2 (Homo sapiens) (UniProt P43354); assay: ATG_NURR1_TRANS: Attagene TRANS-FACTORIAL HepG2 Assay for human Nuclear Receptor Related Protein 1 (NURR1) (AID 2282985); conditions: HepG2 Attagene TRANS reporter, mRNA readout
Nuclear receptor subfamily 4 group A member 2 (Homo sapiens), sequence (P43354 whole entry, looked up, the tested form may be a part): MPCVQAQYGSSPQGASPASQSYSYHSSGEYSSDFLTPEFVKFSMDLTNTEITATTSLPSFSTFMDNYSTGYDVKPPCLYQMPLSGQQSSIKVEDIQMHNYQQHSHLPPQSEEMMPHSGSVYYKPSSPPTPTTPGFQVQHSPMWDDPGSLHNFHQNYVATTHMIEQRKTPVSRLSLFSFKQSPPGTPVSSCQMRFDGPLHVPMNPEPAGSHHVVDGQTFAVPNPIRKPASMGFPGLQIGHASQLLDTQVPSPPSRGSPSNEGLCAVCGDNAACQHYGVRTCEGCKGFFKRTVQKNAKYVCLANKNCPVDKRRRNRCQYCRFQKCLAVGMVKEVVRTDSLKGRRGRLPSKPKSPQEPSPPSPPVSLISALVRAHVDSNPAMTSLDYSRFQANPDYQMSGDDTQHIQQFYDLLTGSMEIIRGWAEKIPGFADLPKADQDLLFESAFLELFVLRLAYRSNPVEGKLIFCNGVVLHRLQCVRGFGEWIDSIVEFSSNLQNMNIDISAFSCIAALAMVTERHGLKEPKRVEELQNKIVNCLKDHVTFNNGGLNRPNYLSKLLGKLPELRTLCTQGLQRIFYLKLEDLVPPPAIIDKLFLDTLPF
How it was run: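 Measures transcriptional activation by an exogenous NR-Gal4 chimera in transfected HepG2 liver cells. After 24 h, reporter RNA is reverse-transcribed, amplified and resolved by capillary electrophoresis; DMSO defines baseline.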

[14] = target: Estrogen receptor (Homo sapiens) (UniProt P03372); assay: ATG_ERa_TRANS: Attagene TRANS-FACTORIAL HepG2 Assay for human Estrogen Receptor alpha (ERa) (AID 2282970); conditions: HepG2 Attagene TRANS ERa GAL4 reporter, mRNA
Estrogen receptor (Homo sapiens), sequence (P03372 whole entry, looked up, the tested form may be a part): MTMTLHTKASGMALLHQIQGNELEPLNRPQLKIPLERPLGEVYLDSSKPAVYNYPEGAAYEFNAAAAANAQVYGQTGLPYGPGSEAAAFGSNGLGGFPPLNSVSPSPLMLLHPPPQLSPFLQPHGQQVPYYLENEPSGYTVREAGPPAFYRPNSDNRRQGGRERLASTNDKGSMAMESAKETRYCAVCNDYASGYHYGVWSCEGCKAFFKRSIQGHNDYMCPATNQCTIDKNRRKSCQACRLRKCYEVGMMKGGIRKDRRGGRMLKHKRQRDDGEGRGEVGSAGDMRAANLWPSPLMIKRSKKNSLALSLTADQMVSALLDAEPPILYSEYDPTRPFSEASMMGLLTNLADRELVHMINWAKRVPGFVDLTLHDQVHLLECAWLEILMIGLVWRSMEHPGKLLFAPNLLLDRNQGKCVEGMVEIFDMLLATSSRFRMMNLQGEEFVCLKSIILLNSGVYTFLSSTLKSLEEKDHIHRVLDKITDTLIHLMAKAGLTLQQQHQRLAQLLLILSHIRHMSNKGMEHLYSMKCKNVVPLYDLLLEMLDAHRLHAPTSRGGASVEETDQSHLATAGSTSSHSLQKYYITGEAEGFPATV
How it was run: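 Reporter mRNA induction after 24 hours, detected by fluorescent RT-PCR and capillary electrophoresis, gives the read-out. Cells are HepG2 transiently transfected with GAL4-UAS reporter transcription units responding to chimeric NR-Gal4. Activity is taken as gain of signal over DMSO baseline.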

[15] = target: Bile acid receptor (Homo sapiens) (UniProt Q96RI1); assay: ATG_FXR_TRANS: Attagene TRANS-FACTORIAL HepG2 Assay for Farnesoid X Receptor (FXR) (AID 2282979); conditions: HepG2 Attagene TRANS FXR-GAL4 reporter transcription;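 further: hits raise reporter mRNA above DMSO so AC50 marks FXR activation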
Bile acid receptor (Homo sapiens), sequence (Q96RI1 whole entry, looked up, the tested form may be a part): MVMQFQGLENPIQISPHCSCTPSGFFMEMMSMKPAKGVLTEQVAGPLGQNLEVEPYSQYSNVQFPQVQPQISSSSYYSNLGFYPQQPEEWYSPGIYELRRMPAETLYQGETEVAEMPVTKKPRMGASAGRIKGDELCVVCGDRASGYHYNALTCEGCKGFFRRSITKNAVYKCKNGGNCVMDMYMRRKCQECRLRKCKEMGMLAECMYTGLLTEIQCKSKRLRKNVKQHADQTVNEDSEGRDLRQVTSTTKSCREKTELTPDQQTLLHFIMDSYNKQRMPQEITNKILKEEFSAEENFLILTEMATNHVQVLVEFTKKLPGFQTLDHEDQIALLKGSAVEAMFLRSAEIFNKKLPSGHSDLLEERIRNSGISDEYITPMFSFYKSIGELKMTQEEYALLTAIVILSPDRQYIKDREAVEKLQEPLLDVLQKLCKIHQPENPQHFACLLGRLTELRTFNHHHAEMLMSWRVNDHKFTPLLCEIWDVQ
How it was run: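 Read-out: fluorescent reporter transcripts quantified by capillary electrophoresis after RT-PCR of total RNA. Source cells were HepG2 transiently carrying chimeric NR-GAL4 plus GAL4-UAS reporter units, dosed 24 h. Activity fitted upward relative to DMSO baseline.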

[16] = ATG_M_32_TRANS: Attagene TRANS-FACTORIAL HepG2 Assay for M32 Transcription Factor (Internal Marker) (AID 2282984); conditions: HepG2 Attagene TRANS M32 internal marker reporter;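 further: transcript level of a background control reporter unit measured by RT-PCR and capillary electrophoresis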
How it was run: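 Cell-based TRANS-format assay in HepG2: exogenous chimeric GAL4 reporter units transiently expressed, compounds applied 24 h. Reporter mRNA detected by RT-PCR plus capillary electrophoresis; this readout is an internal background marker.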

[17] = ATG_Hpa5_TRANS: Attagene TRANS-FACTORIAL HepG2 Assay for human GAL4-Hpa5 Hepatocyte Transcription Factor Basal Promoter (AID 2282975); conditions: HepG2 Attagene GAL4-Hpa5 transcription reporter;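 further: hits are increases in reporter mRNA over DMSO baseline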
How it was run: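 Gain-of-signal versus DMSO is fitted for reporter mRNA quantified by RT-PCR and capillary electrophoresis after 24 h exposure. This endpoint is an internal background marker in transiently transfected HepG2 cells carrying GAL4-UAS reporter units.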

SMILES | outcome [1] | outcome [2] | outcome [3] | outcome [4] | outcome [5] | outcome [6] | outcome [7] | outcome [8] | outcome [9] | outcome [10] | outcome [11] | outcome [12] | outcome [13] | AC50 [14] | outcome [15] | outcome [16] | outcome [14] | outcome [17] | AC50 [3]
O=S(=O)(O)C(F)(F)C(F)(F)C(F)(F)C(F)(F)F | inactive | inactive | inactive | inactive | inactive | inactive | inactive | inactive | inactive | inactive | inactive | inactive | inactive |  |  |  |  |  | 
C[C@]12CCC(=O)C=C1CC[C@@H]1[C@@H]2CC[C@]2(C)C(=O)CC[C@@H]12 | inactive | inactive |  | inactive |  | inactive | inactive |  | inactive | inactive | inactive | inactive | inactive | 65.1 nM (active) and 9.14 nM (active) and 9.25 nM (active) | inactive |  |  |  | 
COS(=O)(=O)OC | inactive | inactive | inactive | inactive |  |  |  |  | inactive | inactive |  | inactive | inactive |  |  | inactive |  |  | 
CN(C)c1nc(=O)n(C2CCCCC2)c(=O)n1C | inactive | inactive | inactive | inactive |  |  |  |  | inactive | inactive |  | inactive |  |  |  |  | inactive | inactive | 
O=C(N[C@H]1CN2CCC1CC2)c1cc2ccoc2cn1 | inactive | inactive | inactive | inactive |  |  |  | inactive | inactive | inactive | inactive | inactive |  |  |  |  | inactive |  | 
CC#Cc1cc(C)nc(Nc2ccccc2)n1 | inactive | inactive |  | inactive |  |  |  | inactive |  | inactive |  | inactive | inactive |  |  |  |  |  | 65.6 µM (active)
